Data from PubChem BioAssay (NCATS).
Where “and” joins values, the source holds several entries; their conditions need not be identical. Equal entries are not always repeated. Inconclusive results are not listed. Where a call stands in place of a potency, no number is given. Calls of active or inactive are those of the source. Unless noted, calls come from the whole dose curve; as a rule, active = well fitted curve in the direction sought with a large enough effect; inconclusive = small, poorly fitted or top-dose-only effect, or another doubt; inactive = no such curve, though single readings can be large; an effect the other way counts as inactive or inconclusive.

What was measured:
[1] = tested on: Zika virus NS2B-NS3 protease (unlinked complex); assay: Primary screen GU Rhodamine qHTS for Zika virus inhibitors: Unlinked NS2B-NS3 protease assay (AID 1347159); note: nearly all actives have a fitted effect of over 60% in size; note: potency is the fitted concentration of half-maximal effect
In short: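 Percent inhibition came from the 15-min rise in Rhodamine110 fluorescence (1.5 microM substrate, ~15% conversion), normalized to no-inhibitor and no-enzyme wells and Hill-fitted. Unlinked protease, 25 nM, pH 8.0 Tris buffer; compounds up to 114 microM, 15-min preincubation.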

[2] = tested on: CASKI; assay: Primary qHTS to identify gynecologic anti-cancer compounds using libraries of approved drugs and bioactive compounds (AID 1345084); conditions: Gynecologic cancer cell panel viability, ATPlite luminescence, 48 h; series mostly up to 57.5 µM; note: nearly all actives have a fitted effect of over 55% in size; note: potency is the fitted concentration of half-maximal effect
In short: (§1)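 Measured: luminescence after ATPlite addition (15 min, RT). Exposure: 48 h, 37 C, 5% CO2.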

[3] = tested on: Tov-21-G; assay: as above; conditions: Gynecologic cancer cell panel viability, ATPlite luminescence, 48 h; series mostly up to 57.5 µM
In short: as §1

[4] = target: Catechol O-methyltransferase (Homo sapiens) (UniProt P21964); assay: Confirmatory Screen for Target Class Profiling of Small Molecule Inhibitors of Methyltransferases (AID 1745852; calls by dose curve; note: potency is the fitted concentration of half-maximal effect); conditions: MTase-Glo luminescence, SAH detection, recombinant enzyme; measured here: COMT max response; stronger effect = lower value
[5] = target: Guanidinoacetate N-methyltransferase (Homo sapiens) (UniProt Q14353); assay: as above; conditions: activity change, negative = inhibition: at 57.3 µM (top of the series) unless noted
[6] = target: Nicotinamide N-methyltransferase (Homo sapiens) (UniProt P40261); assay: as above; conditions: MTase-Glo luminescence, SAH detection, recombinant enzyme; measured here: NNMT max response; stronger effect = lower value
[7] = target: Phenylethanolamine N-methyltransferase (Homo sapiens) (UniProt P11086); assay: as above; conditions: MTase-Glo luminescence, SAH detection, recombinant enzyme; measured here: PNMT max response; stronger effect = lower value
[8] = tested on: CAOV3; assay: Primary qHTS to identify gynecologic anti-cancer compounds using libraries of approved drugs and bioactive compounds (AID 1345084); conditions: Gynecologic cancer cell panel viability, ATPlite luminescence, 48 h; series mostly up to 57.5 µM; note: nearly all actives have a fitted effect of over 55% in size; note: potency is the fitted concentration of half-maximal effect
In short: as §1

[9] = tested on: SKOV3; assay: as above; conditions: Gynecologic cancer cell panel viability, ATPlite luminescence, 48 h; series mostly up to 57.5 µM
In short: as §1

[10] = tested on: C33A; assay: as above; conditions: Gynecologic cancer cell panel viability, ATPlite luminescence, 48 h; series mostly up to 57.5 µM
In short: as §1

[11] = qHTS to identify inhibitors of the type 1 interferon - major histocompatibility complex class I in skeletal muscle: primary screen against the NCATS Mechanism Interrogation Plate v5.0 (MIPE) Libary (AID 1347411); note: potency is the fitted concentration of half-maximal effect; nearly all actives have a fitted effect of over 65% in size
In short: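 HLA-B HiBit myoblasts, dexamethasone-free medium + 4 ng/ml IFN-b, 24 h compound, 11-pt 1:3 from 46 uM final. Readout: Nano-Glo HiBiT lytic luminescence after 10 min lysis, RT.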

[12] = tested on: PA-1; assay: Primary qHTS to identify gynecologic anti-cancer compounds using libraries of approved drugs and bioactive compounds (AID 1345084); conditions: Gynecologic cancer cell panel viability, ATPlite luminescence, 48 h; series mostly up to 57.5 µM; note: nearly all actives have a fitted effect of over 55% in size; note: potency is the fitted concentration of half-maximal effect
In short: as §1

[13] = target: Cytochrome P450 2D6 (Homo sapiens) (UniProt P10635); assay: Cytochrome P450 family 2 subfamily D member 6 (CYP2D6) small molecule antagonists: luciferase biochemical (cell-free) qHTS assay (AID 1645840; active = well fitted curve in the direction sought with a large enough effect in the repeat runs; an effect the other way counts as inactive or inconclusive; note: nearly all actives have a fitted effect of over 55% in size; note: potency is the fitted concentration of half-maximal effect)
In short: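 P450-Glo CYP2D6 system: proluciferin substrate converted by enzyme to luciferin, read by luminescence proportional to activity. Enzyme-substrate mix with compound 10 min at room temperature, then NADPH regeneration 1 h before detection reagent.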

[14] = target: Cytochrome P450 2C9 (Homo sapiens) (UniProt P11712); assay: Cytochrome P450 family 2 subfamily C member 9 (CYP2C9) small molecule antagonists: luciferase biochemical (cell-free) qHTS assay (AID 1645842; active = well fitted curve in the direction sought with a large enough effect in the repeat runs; an effect the other way counts as inactive or inconclusive; note: nearly all actives have a fitted effect of over 55% in size; note: potency is the fitted concentration of half-maximal effect)
In short: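 P450-Glo CYP2C9 system: proluciferin substrate with enzyme in mix containing 0.4% BSA, 10 min at room temperature, then NADPH regeneration solution added and incubated 1 h at 37C. Detection reagent stopped reaction; luminescence read after 20 min as RLU.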

[15] = qHTS Assay for Identifying Gametocytocidal Compounds (AID 743244);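 note: actives lower the fluorescent signal which means gametocytes are killed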; conditions: P. falciparum 3D7 stage III-V gametocytes, alamarBlue, 72 h; max response: stronger effect = lower value
In short: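 Using 20,000 stage III–V 3D7 gametocytes per well, compounds were incubated 72 h under 37 °C/5% CO2. Viability was then assessed by 24 h alamarBlue reduction, measured fluorometrically at 525/598 nm.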

[16] = tested on: astro; assay: Drug repurposing screens with cells derived from glioblastoma tumor samples (AID 1345199); conditions: viability, ATP luminescence, 48 h; series mostly up to 45.9 µM; note: nearly all actives have a fitted effect of over 40% in size
In short: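 Primary testing used CD133+ neurospheres from four GBM patients, seven concentrations, 48 h exposure and ATP-based viability; confirmation added three slower-growing patient lines.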

[17] = tested on: Zika virus NS2B-NS3 protease; assay: Primary screen GU AMC qHTS for Zika virus inhibitors (AID 1347154); note: nearly all actives have a fitted effect of over 70% in size
In short: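 Fluorogenic AMC-substrate cleavage by noncovalent NS2B-NS3 protease complex (25 nM, pH 8.0 Tris buffer with Tween 20) followed for 15 minutes at room temperature (~20% conversion). Percent inhibition from ex340/em450 signal change, fitted by 4-parameter Hill equation.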

[18] = Primary qHTS for small molecule stabilizers of the endoplasmic reticulum resident proteome: Secreted ER Calcium Modulated Protein (SERCaMP) assay (AID 1508630)
In short: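 The SH-SY5Y reporter protocol was run at 3 concentrations up to 38.3 uM (primary) or 11 concentrations (follow-up): 16 h compound, 100 nM thapsigargin for 4 h, then extracellular luciferase luminescence.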

[19] = qHTS assay to identify inhibitors of the type 1 interferon - major histocompatibility complex class I in skeletal muscle: Counter screen cell viability and HiBit confirmation (AID 1347412); conditions: iHSKM muscle cells + IFN-b, HiBiT or CellTiter-Glo, 24 h; note: nearly all actives have a fitted effect of over 60% in size; note: potency is the fitted concentration of half-maximal effect
In short: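 HLA-B*08:01–HiBiT knock-in immortalized human myoblasts (C25cl48) stimulated with 4.0 ng/ml human IFN-beta and dosed with compound in a 12-point 1:3 titration (top final 46 uM). After 24 hrs at 37 C, HiBiT lytic luminescence or CellTiter Glo ATP read out.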

Chain of Cytochrome P450 2D6 (Homo sapiens) (P10635 whole entry, looked up): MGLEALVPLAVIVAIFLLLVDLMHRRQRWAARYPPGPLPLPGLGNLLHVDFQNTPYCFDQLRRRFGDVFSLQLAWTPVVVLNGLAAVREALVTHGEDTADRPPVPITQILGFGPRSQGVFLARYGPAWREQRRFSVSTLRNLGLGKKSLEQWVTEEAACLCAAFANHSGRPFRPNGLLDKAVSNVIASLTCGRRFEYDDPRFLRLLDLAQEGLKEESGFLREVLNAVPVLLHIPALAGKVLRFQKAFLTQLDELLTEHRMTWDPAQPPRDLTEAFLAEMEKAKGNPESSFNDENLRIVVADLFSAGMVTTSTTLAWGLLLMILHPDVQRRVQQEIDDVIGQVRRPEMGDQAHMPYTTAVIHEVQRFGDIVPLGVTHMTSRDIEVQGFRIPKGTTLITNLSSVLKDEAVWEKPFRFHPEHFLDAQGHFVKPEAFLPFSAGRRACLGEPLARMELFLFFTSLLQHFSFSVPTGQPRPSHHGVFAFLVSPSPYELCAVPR
Chain of Catechol O-methyltransferase (Homo sapiens) (P21964 whole entry, looked up): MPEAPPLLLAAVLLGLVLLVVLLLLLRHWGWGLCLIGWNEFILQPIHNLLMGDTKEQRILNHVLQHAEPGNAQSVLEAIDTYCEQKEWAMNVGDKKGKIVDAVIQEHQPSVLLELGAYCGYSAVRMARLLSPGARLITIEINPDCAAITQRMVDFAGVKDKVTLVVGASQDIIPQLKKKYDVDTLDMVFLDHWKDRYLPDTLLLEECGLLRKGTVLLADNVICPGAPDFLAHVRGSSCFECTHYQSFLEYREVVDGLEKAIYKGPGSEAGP
Chain of Phenylethanolamine N-methyltransferase (Homo sapiens) (P11086 whole entry, looked up): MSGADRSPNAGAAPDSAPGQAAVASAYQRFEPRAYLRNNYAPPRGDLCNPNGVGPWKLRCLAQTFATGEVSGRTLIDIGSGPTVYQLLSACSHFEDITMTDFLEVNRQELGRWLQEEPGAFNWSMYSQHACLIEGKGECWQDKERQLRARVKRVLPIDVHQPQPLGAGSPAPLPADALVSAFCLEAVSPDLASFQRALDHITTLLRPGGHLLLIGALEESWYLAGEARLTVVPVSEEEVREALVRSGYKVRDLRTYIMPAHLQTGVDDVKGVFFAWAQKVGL
Chain of Nicotinamide N-methyltransferase (Homo sapiens) (P40261 whole entry, looked up): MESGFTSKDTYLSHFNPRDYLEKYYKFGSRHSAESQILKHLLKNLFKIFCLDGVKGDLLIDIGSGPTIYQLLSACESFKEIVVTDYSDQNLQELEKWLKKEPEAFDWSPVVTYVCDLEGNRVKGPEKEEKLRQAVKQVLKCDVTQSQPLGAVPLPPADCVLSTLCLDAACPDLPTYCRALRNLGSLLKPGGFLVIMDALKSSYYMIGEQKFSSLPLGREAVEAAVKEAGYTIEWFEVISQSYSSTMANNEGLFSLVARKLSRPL
Chain of Cytochrome P450 2C9 (Homo sapiens) (P11712 whole entry, looked up): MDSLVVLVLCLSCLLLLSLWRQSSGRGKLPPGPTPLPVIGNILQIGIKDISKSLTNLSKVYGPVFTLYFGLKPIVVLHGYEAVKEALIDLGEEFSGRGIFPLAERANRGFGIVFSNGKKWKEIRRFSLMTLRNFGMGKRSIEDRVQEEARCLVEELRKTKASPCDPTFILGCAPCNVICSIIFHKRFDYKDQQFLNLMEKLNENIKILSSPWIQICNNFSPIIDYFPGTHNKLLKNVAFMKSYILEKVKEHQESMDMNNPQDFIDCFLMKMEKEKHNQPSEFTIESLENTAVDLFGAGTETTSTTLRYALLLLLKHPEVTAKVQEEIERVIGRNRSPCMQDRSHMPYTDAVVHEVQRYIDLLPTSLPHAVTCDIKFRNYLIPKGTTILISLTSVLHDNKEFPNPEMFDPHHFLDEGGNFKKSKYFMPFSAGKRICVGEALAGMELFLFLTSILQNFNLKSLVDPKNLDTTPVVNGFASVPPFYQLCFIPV

O=C(Nc1ncc(SCCN2CCCC2)s1)C1(c2ccc(S(=O)(=O)C3CC3)cc2)CC1C1CCCCC1 (configuration not stated)
Potency [1]: inactive
Potency [2]: inactive
Potency [3]: inactive

O=C(O)c1ccc(O)c2ncc(N3CCCN(CCc4cccc5ccccc45)CC3)cc12
activity [4]: 15.8%
activity change, negative = inhibition [5]: 8.48%
activity [6]: -19.7%
activity [7]: -64.3%
Potency [8]: inactive
Potency [2]: inactive

CN(C)CCCCCCNC(=O)c1cccc(-c2cc(O)c3ncccc3c2)c1
activity [4]: -95.5%
activity change, negative = inhibition [5]: 6.43%
activity [6]: -1.3%
activity [7]: 4.93%
Potency [8]: inactive
Potency [9]: inactive

N#Cc1ccc(-c2ccc(NC(=O)Nc3ccc(-c4ccnc5nc[nH]c45)cc3)cc2)cc1
Potency [10]: 5.01 µM (active)

CC1CCC2(NC1)OC1CC3C4CC=C5CC(O[C@@H]6O[C@H](CO)[C@@H](O[C@@H]7O[C@@H](C)[C@H](O)[C@@H](O)[C@H]7O)[C@H](O)[C@H]6O[C@@H]6O[C@@H](C)[C@H](O)[C@@H](O)[C@H]6O)CCC5(C)C4CCC3(C)C1C2C (some centres not stated)
Potency [1]: inactive
activity change, negative = cytotoxicity [2]: -25.1% [at 11.6 µM] (inactive)
activity change, negative = cytotoxicity [3]: -23.3% [at 11.6 µM] (inactive)

COC(=O)/C=C/C(=O)N(O)CCCCNCc1ccc(COC(=O)Nc2cccc3ccccc23)cc1
Potency [1]: inactive
Potency [11]: 13.1 µM (active)
Potency [3]: inactive

COc1cc(N2CCN(C)CC2)ccc1Nc1nccc(-c2cn(C)c3cnccc23)n1
Potency [1]: inactive
Potency [9]: 12.6 µM (active)
Potency [3]: inactive

c1ccc(Cn2c(-c3ccc(OCC(C4CCNCC4)n4c(-c5ccccc5)nc5ccccc54)cc3)nc3ccccc32)cc1 (configuration not stated)
activity [4]: -14.2%
activity change, negative = inhibition [5]: -5.98%
activity [6]: -61.3%
activity [7]: -1.77%
Potency [2]: inactive
Potency [12]: inactive
Potency [3]: inactive

C=C(C)C(=O)O[C@H]1[C@H]2C(=C)C(=O)O[C@@H]2C[C@@H](C)[C@@H]2O[C@@H]2C(=O)[C@](C)(O)[C@@H]1OC(C)=O
Potency [9]: 2.51 µM (active)

CCOc1cc(CNC2CCCC2)cc(Cl)c1OCc1ccc(Cl)cc1
Potency [1]: inactive
Potency [13]: 1.51 µM (active)
Potency [14]: 19 µM (active)
Potency [8]: 22.4 µM (active)

CNc1nc(-c2ccc3c(N)n[nH]c3c2)cc(N2CC(C(=O)NC3CCCCC3)CCC2C)n1 (configuration not stated)
Potency [1]: inactive
Potency [13]: 23.9 µM (active)
Potency [10]: inactive
Potency [2]: inactive

CCCc1c(C(C)C)nc(C(C)C)c([C@@H](C)O)c1-c1ccc(F)cc1O
Potency [1]: 14.1 µM (active)
Potency [2]: inactive
Potency [12]: inactive
Potency [3]: inactive

CCOc1ccc(-c2nc(-c3cccc4c3CCC4NCCO)no2)cc1OCC (configuration not stated)
Potency [13]: inactive
Potency [14]: inactive
Potency [10]: inactive
Potency [2]: inactive
Potency [12]: inactive
Potency [3]: inactive

FC(F)(F)c1ccc(CNc2ccc(Cc3c[nH]c4ncccc34)cn2)cc1
Potency [1]: inactive
Potency [13]: 0.19 µM (active)
Potency [8]: inactive
Potency [3]: inactive

N#Cc1cccc(C#N)c1-c1nc2c3ccccc3c3cc(Cl)ccc3c2[nH]1
Potency [1]: inactive
Potency [8]: inactive
Potency [2]: inactive
Potency [12]: inactive
Potency [3]: inactive

NCCNCCN
max response [15]: 9.59% (inactive)
Potency [16]: inactive

COc1cc(/C=C(\C#N)C(N)=O)cc(CSc2nc3ccccc3s2)c1O
Potency [17]: inactive
Potency [18]: inactive

CN1C/C=C/CCOc2cccc(c2)-c2ccnc(n2)Nc2cccc(c2)C1
Potency [11]: 0.165 µM (active)
Potency ([19]; HiBiT): 0.111 µM (active)
activity change, negative = inhibition ([19]; Viability, at 45.9 µM (top of the series)): -20% (inactive)

CCCCCCCCCCCCC/C=C/[C@@H](O)[C@H](CO)N(C)C
activity change, negative = inhibition [17]: 11% [at 6.83 µM] (inactive) and 6.76% [at 6.83 µM] (inactive)
activity change, negative = inhibition [18]: -20.6% [at 3.88 µM] (inactive)

Nc1ncnc2c1c(I)cn2C1OC(CO)C(O)C1O (configuration not stated)
Potency [17]: inactive
Potency [18]: inactive
activity [4]: -96.2%
Potency [5]: 12.1 µM (active)
activity [6]: -88.4%
activity [7]: -97.6%

Cc1nc2c(O)cccc2c(=O)[nH]1
Potency [17]: inactive
Potency [18]: inactive
